Screening data from PubChem BioAssay.
Hits are enriched below; roughly 21% of the tested compounds scored in any of these assays.
ELG1 repair inh: ELG1-dependent DNA repair inhibition. HEK293T ELG1-luciferase reporter, luminescence, 16 h; DNA damage induced by 5-fluorouridine. Potency, µM (series often up to 46.1 µM), for inactives: at the highest dose activity change, negative = inhibition, usual class: inhibitors. 330,000 tested, 2.3% active; further: potency means the concentration at half of the fitted maximal effect; nearly all actives have a fitted effect of over 55% in size
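Step one: seed 2,000 cells per well. Step two: pin-transfer compound or DMSO alongside 5-fluorouridine. Step three: incubate 16 hr, 37 °C, 5% CO2. Step four: add ONE-Glo, wait 30 min, read luminescence.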
DT40 TDP1 no CPT: qHTS for Inhibitors of human tyrosyl-DNA phosphodiesterase 1 (TDP1): qHTS in cells in absence of CPT | DT40 Tdp1-/- hTDP1 cells, no CPT, ATP luminescence, 48 h | 420,000 tested, 15% active | Potency, µM (doses to about 46.2 µM), for the others: at the top dose activity change, negative = growth inhibition, usual class: inhibitors; further: potency means the concentration at half of the fitted maximal effect; nearly all actives have a fitted effect of over 55% in size
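Readout: luminescence from CellTiter-Glo after 30 min in the dark at RT. Cells: DT40 Tdp1-/- with stable hTDP1, 400/well. Exposure: compounds alone, ≥48 hr, 37 °C.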
IL-1B inflam inh: inhibitors of inflammasome signaling (IL-1 beta secretion) | THP-1 LPS/ATP IL-1B secretion, AlphaLISA, 16 h; active compounds read low | activity change, % at 57.5 µM | 360,000 tested, 4.7% active | AID 743279; in the data active means activity change below about -50%; inconclusive means mostly about -30% to -49%
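THP-1 cells pretreated 1 hr with compounds (up to 57.5 uM final), then stimulated with LPS (250 ng/mL final) plus ATP (1.25 mM final); secreted IL-1B measured by AlphaLISA after 16 hr, decreased signal indicating inhibition.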
RORgamma inh: blocks mouse ROR gamma transcriptional activity; Potency, µM (titrated, usually from 53.6 µM), for inactives: top-dose activity change, negative = inhibition, usual class: inhibitors; AID 2551; P51450; Drosophila S2 Gal4-RORgamma UAS-luciferase reporter, 20 h; 310,000 tested, 5.4% active; further: potency means the concentration at half of the fitted maximal effect; nearly all actives have a fitted effect of over 60% in size
Target sequence (P51450 whole entry, looked up, the tested form may be a part): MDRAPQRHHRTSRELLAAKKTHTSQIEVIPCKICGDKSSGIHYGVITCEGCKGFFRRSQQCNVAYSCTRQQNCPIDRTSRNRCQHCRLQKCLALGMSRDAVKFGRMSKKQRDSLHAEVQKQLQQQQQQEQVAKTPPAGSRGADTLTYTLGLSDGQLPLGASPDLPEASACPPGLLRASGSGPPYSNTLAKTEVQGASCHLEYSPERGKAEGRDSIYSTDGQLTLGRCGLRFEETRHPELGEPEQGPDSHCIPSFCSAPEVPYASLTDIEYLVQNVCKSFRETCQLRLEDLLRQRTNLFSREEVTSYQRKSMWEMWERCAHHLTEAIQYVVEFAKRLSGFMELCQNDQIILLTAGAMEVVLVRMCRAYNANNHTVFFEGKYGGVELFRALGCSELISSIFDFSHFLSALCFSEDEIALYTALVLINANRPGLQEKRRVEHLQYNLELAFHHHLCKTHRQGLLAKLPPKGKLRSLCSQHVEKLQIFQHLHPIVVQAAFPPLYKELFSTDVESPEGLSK
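Schneider cells (Drosophila), stable Gal4 DBD–ROR gamma + UAS-luc; 1 hr cmpd preincubation; Cu2+ induction 700 uM final; 20 hr ambient; luminescence.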
DT40 TDP1 CPT: growth inhibition of DT40 Tdp1-/-;hTDP1 cells with camptothecin (screen for TDP1 inhibitors); chicken DT40 Tdp1-/-;hTDP1 cells + 20 nM CPT, ATP luminescence, 48 h; 420,000 tested, 12% active; Potency, µM (titrated, usually from 46.2 µM), inactives show at the highest dose activity change, negative = growth inhibition, most hits filed as inhibitors; further: potency means the concentration at half of the fitted maximal effect; nearly all actives have a fitted effect of over 55% in size
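Chicken DT40 Tdp1-/- cells complemented with human TDP1, 400 cells/well, exposed to compounds plus 20 nM camptothecin for at least 48 h at 37 C; viability read as ATP content by CellTiter-Glo luminescence.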
VP16 counter: counter-screen for ROR gamma inhibitors: Gal4-VP16 reporter; Drosophila S2 Gal4-VP16 UAS-luciferase, luminescence, 20 h; Potency, µM (titrated, usually from 53.6 µM), without a hit: top-dose activity, negative = inhibition, hits mostly inhibitors; 310,000 tested, 3.5% active;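 further: Gal4-VP16 expression switched on by copper sulfate through the metallothionein promoter; potency means the concentration at half of the fitted maximal effect; nearly all actives have a fitted effect of over 50% in size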
* marks the source's active call; other numbers are inactive results; i = inactive; u = inconclusive; x = no result given; ! = a repeat was not active. Unless noted, the call rests on the fitted dose curve; in most records, active means well fitted curve in the direction sought with a large enough effect; inconclusive means small, poorly fitted or top-dose-only effect, or another doubt; inactive means no such curve, though single readings can be large; an effect the other way counts as inactive or inconclusive. On the % scale 0 is the no-effect control and ±100 the full control effect.

SMILES | ELG1 repair inh | DT40 TDP1 no CPT | IL-1B inflam inh | RORgamma inh | DT40 TDP1 CPT | VP16 counter
COc1cc(C(CC(=O)Nc2ccccn2)N2Cc3ccccc3C2=O)cc(OC)c1OC (stereo not given) | -22% | -5% | 5 | 15% | 6% | 6%
COc1ccccc1NC(=O)C(Cc1ccccc1)NS(=O)(=O)c1ccc2c(c1)CCN2C(C)=O (stereo not given) | x | -28% | x | x | 4% | x
CCNc1ncc2nc(-c3ccc(Cl)cc3)c(=O)n(C[C@H]3CCCO3)c2n1 | x | -8% | x | 1% | -5% | -6%
CNC(=S)N/N=C(\C)c1ccc(C)c(C)c1 | u | 3.3µM* | -7 | 1.8µM* | 2.6µM* | 5µM*
CC(C)(C)OC(=O)NN1CC(=O)N2Cc3ccccc3C[C@@H]2C1=O | 8% | 14% | 3 | -30% | -2% | -8%
CCC(=O)N1CCc2cc(Br)cc(S(=O)(=O)NCc3cccc(OC)c3)c21 | x | -24% | x | x | -1% | x
COc1cc(CCN(C(C)=O)C2C(=O)Nc3ccccc3N=C2c2ccc3c(c2)OCO3)cc(OC)c1 (stereo not given) | x | -25% | u | x | -24% | x
CCN1C(=O)c2cccc3c(S(=O)(=O)N(C(=O)c4cccnc4)c4ccc(OC)cc4)ccc1c23 | -24% | 12µM* | 39 | -36% | u | u
COc1cc(C(=O)N/N=C/c2cn(Cc3ccccc3)c3ccccc23)ccc1O | 0% | -21% | i | 13µM* | u | u
COc1cc2oc(=O)cc(-c3ccc(-c4sccc4C=O)cc3)c2c(OC)c1OC | x | x | x | 9% | x | 1%
O=C(NCc1ccco1)C1CCN(C(=O)c2cc3sccc3n2Cc2ccc(Cl)cc2)CC1 | 18µM* | u | -87* | u | 18µM* | u
CC(=O)c1ccc(N2CCN(C(=O)CNC(=O)c3ccc(Br)o3)CC2)cc1 | x | u | -12 | x | u | x
CC(C)(C)OC(=O)C1=NOC2(C=CC(=O)C=C2)C1 | x | x | x | u | x | 13µM*!
c1ccc(N2CCN(Cc3cccn3-c3nnc(N4CCN(C5CCCCC5)CC4)s3)CC2)cc1 | x | -5% | x | x | -6% | x
COc1ccc(Cn2cc(S(=O)(=O)c3ccc(Cl)cc3)c(=O)c3cc4c(cc32)OCO4)cc1 | x | -15% | x | x | 3% | x
COc1ccc(C(=O)CCC(=O)Nc2ccc(C)c(Cl)c2)cc1 | x | -17% | x | x | 3% | x
CCCCN(CC)S(=O)(=O)c1ccc(C(=O)N=c2sc3cc(NC(C)=O)ccc3n2C)cc1 | u | 16µM* | -6 | u | 8.2µM* | -28%
O=C(c1cccs1)c1ccccc1Cc1cccs1 | x | 3% | -7 | x | u | x
C=CCN1C(=O)c2ccccc2NC1c1cc(Br)cs1 (stereo not given) | -3% | -15% | -9 | 9% | -25% | 9%
CN(C)/C=C(\C#N)C(=O)Nc1ccc(F)cc1 | u | -20% | -1 | 9% | -10% | u
Cc1noc(C)c1NC(=O)Nc1cccc2c1O[C@@H](CN(C)C(=O)Nc1ccc3c(c1)OCO3)[C@@H](C)CN([C@H](C)CO)C2=O | 3% | u | -21 | x | u | x
Cc1ccsc1CN(C(=O)c1ccc(OCC(C)C)cc1)C1CCS(=O)(=O)C1 (stereo not given) | x | 15µM* | x | x | u | x
CCOc1ccc(C=Nc2cccc3ncccc23)cc1 | 17% | -3% | 20 | -28% | -5% | 15%
CCc1c(-c2ccc(OC)cc2)ncn1Cc1cccc(-c2ccccc2)c1 | x | 4.6µM* | -1 | x | 7.3µM* | x
CC(C)(C)c1ccc(OCc2ccc(C(=O)NCc3cccnc3)o2)cc1 | u | 8.2µM* | -17 | u | 21µM* | 1.4µM*
